Screens (PubChem BioAssay)
ADAM17 inh = ADAM17 inhibitors, primary screen, biochemical, QFRET | Disintegrin and metalloproteinase domain-containing protein 17 (Homo sapiens), P78536 | recombinant ADAM17, EDANS/DABCYL FRET peptide cleavage | inhibition, % at 6.95 µM | 370,000 tested, 0.83% active | AID 720648, 2013;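 active means inhibition above the mean of compounds lying between control limits plus 3 SD, set per campaign, cut at about 8.5% in these data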
proKLK7 act = proKLK7 zymogen activators, primary screen, biochemical, fluorescence intensity. Kallikrein-7 (Homo sapiens), P49862. 370,000 tested, 0.9% active. purified proKLK7, EDANS-DABCYL substrate fluorescence; 100% is mature enzyme control, 0% vehicle. activation, % at 7 µM;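 active means activation above the mean of all tested compounds plus 3 SD, computed per campaign excluding outliers beyond control limits, cut at about 13% in these data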
sPLA2-III inh = human group III sPLA2 inhibitors, primary screen, biochemical, QFRET, BODIPY PC-A2 liposome substrate; 370,000 tested, 0.56% active; inhibition, % at 12.2 µM; AID 743126, 2013; Group 3 secretory phospholipase A2 (Homo sapiens), Q9NZ20; QFRET BODIPY PC-A2 liposome hydrolysis, fluorescence;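 active means inhibition above mean plus 3 SD of compounds lying within the high and low control bounds, cut at about 19% in these data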
Target sequence (Q9NZ20 whole entry, looked up): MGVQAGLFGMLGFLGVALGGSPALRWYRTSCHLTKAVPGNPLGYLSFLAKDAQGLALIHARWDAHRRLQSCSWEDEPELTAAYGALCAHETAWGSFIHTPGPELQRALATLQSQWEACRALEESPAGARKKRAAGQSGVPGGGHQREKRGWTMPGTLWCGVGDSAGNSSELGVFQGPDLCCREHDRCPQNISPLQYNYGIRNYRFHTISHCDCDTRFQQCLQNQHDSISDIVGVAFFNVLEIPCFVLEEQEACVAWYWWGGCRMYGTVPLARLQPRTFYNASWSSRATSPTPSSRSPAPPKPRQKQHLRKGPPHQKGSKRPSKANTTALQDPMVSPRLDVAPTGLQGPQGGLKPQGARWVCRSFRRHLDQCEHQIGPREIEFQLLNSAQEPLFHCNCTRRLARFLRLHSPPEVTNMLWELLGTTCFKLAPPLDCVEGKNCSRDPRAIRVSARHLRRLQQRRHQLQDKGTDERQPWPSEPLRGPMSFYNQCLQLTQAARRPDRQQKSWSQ
PLC-beta3 inh = human PLC-beta3 inhibitors, primary screen, biochemical, fluorescence; inhibition, % at 12.2 µM; 1-phosphatidylinositol 4,5-bisphosphate phosphodiesterase beta-3 (Homo sapiens), Q01970; 370,000 tested, 0.18% active; Purified PLC-beta3, fluorogenic substrate; in the data active means inhibition above about 11%
ADAM10 inh = human ADAM10 inhibitors, primary screen, biochemical, QFRET, HTS. inhibition, % at 7 µM. AID 720582, 2013. Disintegrin and metalloproteinase domain-containing protein 10 (Homo sapiens), O14672. recombinant ADAM10, EDANS/DABCYL FRET peptide cleavage, 3 h. 370,000 tested, 0.62% active;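 active means inhibition above a per-campaign cutoff equal to the mean of compounds falling between control-based bounds plus 3 SD, cut at about 20% in these data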
PLC-gamma1 inh = PLC-gamma1 enzyme inhibitors, primary screen, biochemical, fluorescence, purified enzyme | 1-phosphatidylinositol 4,5-bisphosphate phosphodiesterase gamma-1 (Homo sapiens), P19174 | inhibition, % at 12.2 µM | fluorogenic substrate | 370,000 tested, 0.84% active; in the data active means inhibition above about 9.5%
ADAM10 confirm = human ADAM10 inhibitors, confirmation, biochemical, QFRET, triplicate; shares compounds with ADAM10 inh; ADAM10 QFRET peptide cleavage, EDANS fluorescence; inhibition, % at 6.95 µM; 2,100 tested, 1% active; AID 743208, 2013;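 active means inhibition above about 20% chosen separately for each screening run, limit read from the data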
ADAM17 ctr = ADAM17 inhibitors, counter-screen for ADAM10 exosite inhibitor project, biochemical, QFRET, high throughput; shares compounds with ADAM10 inh; ADAM17 QFRET peptide cleavage, EDANS fluorescence; inhibition, % at 6.95 µM; AID 743214, 2013; 2,100 tested, 0.5% active;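 active means mean triplicate inhibition above the solvent-only control wells' mean plus 3 SD, cut at about 12% in these data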
ADAM10 counter = ADAM10 inhibitors, counter-screen for ADAM17 exosite inhibitor project, biochemical, FRET, human ADAM10. shares compounds with ADAM17 inh. recombinant ADAM10, EDANS/DABCYL FRET peptide cleavage, 3 h. inhibition, % at 6.95 µM. 2,900 tested, 47% active. AID 743256, 2014;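 active means mean inhibition over the triplicate runs exceeds the activity threshold set in the earlier primary screen, cut at about 20% in these data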
ADAM17 confirm = ADAM17 inhibitors, hit retest, confirmation, biochemical, QFRET peptide cleavage; inhibition, % at 6.95 µM; recombinant ADAM17, EDANS/DABCYL QFRET peptide cleavage; shares compounds with ADAM17 inh; 2,900 tested, 65% active;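 active means mean inhibition across replicates above the hit cutoff set in the primary screen, cut at about 8.5% in these data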
Large screens that a line does not name were inactive (follow-up assays come after a bar, where shown); ! = not active in a repeat. Rows were chosen to be rich in hits. Some 3.4% of all compounds tested hit in one or more screens of this group.

Cc1c(O)ccc2c(=O)c(Oc3ccccc3)coc12	none
CCC1(c2ccccc2)NC(=O)N(CC(=O)Nc2ccc(S(=O)(=O)N3CC(C)CC(C)C3)cc2)C1=O (configuration not stated)	ADAM17 inh 10, ADAM10 inh 21 | ADAM10 confirm inactive | ADAM17 ctr inactive | ADAM10 counter 48 | ADAM17 confirm 24
CNC(=S)N(CCc1c(C)[nH]c2ccc(C)cc12)Cc1cccs1	ADAM17 inh 9.8, ADAM10 inh 22 | ADAM10 confirm inactive | ADAM17 ctr inactive | ADAM10 counter inactive | ADAM17 confirm 10
C=C(C)CSc1nnc(-c2cc(-c3ccc(OC)cc3)n[nH]2)n1N	none
CC(=O)c1cccc(-c2ccnc3c2CC(C(=O)Nc2ccc(Cl)cc2)O3)c1 (configuration not stated)	ADAM17 inh 8.7, ADAM10 inh 24 | ADAM10 confirm inactive | ADAM17 ctr inactive | ADAM10 counter inactive | ADAM17 confirm inactive
Cc1ccc(NS(=O)(=O)c2cc(C(=O)NCCSc3ccc(C)cc3)ccc2C)cc1	ADAM17 inh 11.6, ADAM10 inh 23.2 | ADAM10 confirm inactive | ADAM17 ctr inactive | ADAM10 counter 37.7 | ADAM17 confirm 20.3
COC(=O)[C@]12C[C@H](CC(=O)NCc3cccc4ccccc34)C(=O)N(Cc3ccco3)C1=C[C@H](C1CCCC1)O[C@@H]2C	ADAM17 inh 14, ADAM10 inh 22 | ADAM10 confirm inactive | ADAM17 ctr inactive | ADAM10 counter 34 | ADAM17 confirm 17
O=C(COc1ccc(Cl)cc1Cl)N1CCCN(C(=O)COc2ccc(Cl)cc2Cl)CC1	ADAM17 inh 9.8, ADAM10 inh 25 | ADAM10 confirm inactive | ADAM17 ctr inactive | ADAM10 counter inactive | ADAM17 confirm 9.2
Cc1ccc(NC(=O)c2cc(NC(=O)/C=C\C(=O)O)ccc2N2CCCCC2)cc1	ADAM17 inh 19, ADAM10 inh 24 | ADAM10 confirm inactive | ADAM17 ctr inactive | ADAM10 counter inactive | ADAM17 confirm inactive
CN1CCCCC(NC(=O)c2ccc(C#N)cc2)C1=O (configuration not stated)	none
Nn1c(SCc2ccc([N+](=O)[O-])cc2)nnc1-c1cc(-c2ccccc2)n[nH]1	none
CC(=O)O[C@@H]1C=C[C@@H](C#Cc2ccc(C(C)(C)C)cc2)O[C@@H]1COC(=O)NCc1ccccc1	none
COc1ccccc1NS(=O)(=O)c1cc(NC(=O)c2cccs2)ccc1N1CCCCC1	none
Oc1ccc(C[C@@H]2CNC(=S)N2CCc2cc(C(F)(F)F)cc(C(F)(F)F)c2)cc1	none
O=C(CCNS(=O)(=O)c1ccccc1C(F)(F)F)N1CCCCCCC1	none
N#Cc1ccc(Cn2ccc3ccc(-c4ccc5ccn(Cc6ccccc6)c5c4)cc32)cc1	none
CCn1c(CNc2nc(-c3ccccc3)cs2)nnc1SCC(=O)NCc1ccccc1	ADAM17 inh 10.7, ADAM10 inh 20.3 | ADAM10 confirm inactive | ADAM17 ctr inactive | ADAM10 counter inactive | ADAM17 confirm 12.7
Cc1cc2oc(=O)cc(-c3ccccc3)c2c(C)c1-c1ccc(O)cc1	ADAM17 inh 16, ADAM10 inh 33 | ADAM10 confirm inactive | ADAM17 ctr inactive | ADAM10 counter inactive | ADAM17 confirm 13
COc1ccc(NS(=O)(=O)c2cccc(NC(=O)CCC(=O)c3ccc(Cl)cc3)c2)cc1	ADAM17 inh 14, ADAM10 inh 30 | ADAM10 confirm inactive | ADAM17 ctr inactive | ADAM10 counter 34 | ADAM17 confirm 19
COc1ccc(CN([C@H](CO)CC(C)C)S(=O)(=O)N(Cc2ccccc2)[C@H](CO)CC(C)C)cc1	ADAM17 inh 23, ADAM10 inh 43 | ADAM10 confirm inactive | ADAM17 ctr inactive | ADAM10 counter 63 | ADAM17 confirm 35
O=C(NNC(=S)NC(=O)c1ccccc1)c1ccc([N+](=O)[O-])cc1	none
O=C(NC(c1ccccc1)c1c(O)ccc2ccccc12)c1ccccc1Cl (configuration not stated)	ADAM17 inh 10, ADAM10 inh 21 | ADAM10 confirm inactive | ADAM17 ctr inactive | ADAM10 counter inactive | ADAM17 confirm 8.7
Cc1cccc(C)c1NC(=O)C1CCN(c2ncccn2)CC1	none
CC(C)CC(=O)c1c[nH]c(C(=O)NCC2CCCO2)c1 (configuration not stated)	none
COc1cc(OC)cc(C(=O)NCC(=O)NCCN2C(=O)S/C(=C\c3ccccc3Cl)C2=O)c1	none
O=C(Nc1ccc(N2CCCC2)c(S(=O)(=O)Nc2cccc(C(F)(F)F)c2)c1)c1cccs1	ADAM17 inh 15, ADAM10 inh 28 | ADAM10 confirm inactive | ADAM17 ctr inactive | ADAM10 counter 42 | ADAM17 confirm 24
COC(=O)[C@]12C[C@H](CC(=O)NCCCCc3ccccc3)C(=O)N(CCc3ccc(OC)c(OC)c3)C1=C[C@H](C(C)(C)C)O[C@@H]2C	ADAM17 inh 9.0, ADAM10 inh 27 | ADAM10 confirm inactive | ADAM17 ctr inactive | ADAM10 counter 24 | ADAM17 confirm 13
Fc1cc(F)c(CSc2nnc(-c3cccnc3)n2Cc2ccccc2)cc1F	none
